Data: PubChem BioAssay AID678 (Vanderbilt High Throughput Screening Facility, 2007)
Among all 1,700 compounds or so, about 15 (0.9%) were called active.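 Rule for the calls: active = fluorescence response below the plate's average for near-maximal glutamate wells, less 3 SD of those wells; inactive = the rest.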 These entries were drawn from the full list.

Biological target: Metabotropic glutamate receptor 4 (Homo sapiens) (UniProt Q14833)
Experiment: human mGluR4 response to M1 antagonist hits, M1 allosteric modulator project, cell-based, antagonist mode, secondary assay 1 (AID 678);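 note: raw unnormalized fluorescence span taken in the window right after glutamate addition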
Conditions: CHO-mGluR4 calcium flux, Fluo-4 fluorescence, glutamate EC80; at 10 µM; stronger effect = lower value

Fluorescence response (max-min), inactive:
CN1CCN(c2ccc(NC(=O)COc3ccc(Cl)cc3Cl)cc2)CC1 245
O=C(C(c1ccccc1)c1ccccc1)N1CCN(CC(O)COc2ccccc2)CC1 (stereo unspecified) 172
C=CCSc1nc2ccccc2[nH]1 255
COC(CCN(C)C)(c1ccccc1)c1ccccc1 257
CCN1CCN(c2c(Cl)cccc2NC(=O)c2ccc(Br)o2)CC1 203
O=C(Nc1ccncc1)c1c(F)cccc1F 195
CCn1c(=O)cc(OCC(=O)NCCCN2CCN(c3cccc(Cl)c3)CC2)c2ccccc21 275
CCOC(=O)c1c(NC(=O)CSc2nnc(CN3CCOCC3)n2C)sc2c1CCCC2 212
COC(=O)c1ccc(C2C3=C(Nc4nnnn42)c2ccccc2OC3)cc1 (stereo unspecified) 256
CCC/C(O)=C1\C(=O)CC(C)(C)CC1=Nc1ccccc1OC 272
CCOC(=O)Nc1ccc2c(c1)N(C(=O)CN1CCN3CCCC3C1)c1ccccc1CC2 (stereo unspecified) 187
O=C(c1ccc(-n2cnnn2)cc1)N1CCN(C(c2ccccc2)c2ccccc2)CC1 242
CCOC(=O)N1CCN(S(=O)(=O)c2cc(Br)cc3c2N(C(=O)C2CC2)CC3)CC1 246
Cc1cc(C)n(-c2nc(SCC(=O)N3CCCC3)c3c4c(sc3n2)CCCC4)n1 193
CCCCN(CCCC)C(=O)CCS(=O)(=O)c1ccc2c(c1)n(C)c(=O)c(=O)n2C 272
C=C(C)Cn1c(N2CCCC2)nc2c1c(=O)[nH]c(=O)n2C 203
Cc1c(C)c2cc3c4c(oc3c(C)c2oc1=O)CCCC4 174
CCN1C(=O)/C(=C2\SC(N3CCCCC3)=NC2=O)c2ccccc21 235
CCCCOc1ccc(C(C)(O)CCN2CCOCC2)cc1 (stereo unspecified) 209
O=C(CCCN1C(=O)CSc2ncccc21)N1CCN(c2cccc(C(F)(F)F)c2)CC1 263
COc1ccccc1OCCOc1ccc(/C=N/n2cnnc2)cc1 239
